Laboratory results as given in PubChem BioAssay (NCATS).
Several values for one entry are separate records, joined by “and”; a condition that tells them apart may be missing. Equal values may be shown once. Records with an inconclusive call do not appear. Activity calls are given as the source filed them. Unless noted, calls come from the whole dose curve; as a rule, active = well fitted curve in the direction sought with a large enough effect; inconclusive = small, poorly fitted or top-dose-only effect, or another doubt; inactive = no such curve, though single readings can be large; an effect the other way counts as inactive or inconclusive.

Assays:
[1] = qHTS Assay for Lipid Storage Modulators (AID 1519; calls by dose curve; for activity change, negative = inhibition: % is set by controls: 0 for no effect and ±100 for the full control effect); settings: Drosophila S3 cells, BODIPY lipid droplet/cell ratio, laser cytometry, cells loaded with oleic acid
Outline: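 Cells seeded at 5,000 per well were treated with compounds over a concentration series and loaded with oleic acid (400 uM, as added). Lipid droplet fluorescence (488 nm excitation, 500-530 nm channel) was read by laser-scanning cytometry and normalized to 20 uM Triacsin C.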

[2] = biological target: DNA repair nuclease/redox regulator APEX1 (Homo sapiens) (UniProt P27695); test: qHTS Validation Assay for Inhibitors of the Human Apurinic/apyrimidinic Endonuclease 1 (APE1) (AID 1705;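 note: TAMRA fluorescence gain over two minutes as APE1 cuts a quenched THF abasic duplex; % is set by controls: 0 for no effect and ±100 for the full control effect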); settings: purified APE1 endonuclease activity, fluorescence, titration; series mostly up to 57.1 µM
Outline: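 qHTS, 1536-well. APE1 + cpd 15 min RT → 50 nM TAMRA/BHQ-2 THF-abasic dsDNA substrate → kinetic fluorescence, 3 reads/60 s; delta(read3−read1) = reaction progress. No-enzyme buffer = negative control.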

[3] = Counterscreen for APE1 Inhibitors: Fluorescent Dye Displacement Validation Assay (AID 1707); settings: fluorescent dye displacement from DNA; series mostly up to 57.1 µM;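 note: plate controls were ThO with dsDNA and no compound for no effect and ThO without dsDNA for full effect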
Outline: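 Assay buffer: Tris-HCl pH7.5 with 50mM NaCl, 2 mM MgCl2, 0.01% Tween-20. Dye 250 nM, duplex 50 nM final. Readout: decrease in ThO endpoint fluorescence, 480 nm excitation, 540 nm emission.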

[4] = biological target: Endonuclease 4 (Escherichia coli (strain K12)) (UniProt P0A6C1); test: Counterscreen for APE1 Inhibitors: qHTS Validation Assay for Inhibitors of Endonuclease IV (AID 1708); note: % is set by controls: 0 for no effect and ±100 for the full control effect; settings: E. coli endonuclease IV, DNA cleavage fluorescence; series mostly up to 57.1 µM
Outline: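 qHTS concentration-response format; LOPAC1280 tested under APE1-screen conditions. 2 nM enzyme, 15 min compound preincubation at RT, then 50 nM TAMRA/BHQ-2 abasic substrate; kinetic fluorescence read, three reads at 60 s intervals.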

[5] = qHTS for differential inhibitors of proliferation of Plasmodium falciparum line 7G8 (AID 1815); settings: Plasmodium falciparum 7G8 proliferation inhibition; series mostly up to 28.7 µM;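 note: parasite growth measured after three days of incubation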; note: potency is the fitted concentration of half-maximal effect;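 for activity change, negative = inhibition: plate controls were vehicle wells for no effect and reference inhibitor wells for full effect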
[6] = qHTS for differential inhibitors of proliferation of Plasmodium falciparum line 3D7 (AID 1876); note: potency is the fitted concentration of half-maximal effect; settings: P. falciparum 3D7 proliferation inhibition; series mostly up to 28.7 µM
[7] = qHTS for differential inhibitors of proliferation of Plasmodium falciparum line D10 (AID 1877); settings: series mostly up to 28.7 µM;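 note: parasites grown with compound for 72 h before DNA staining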; note: potency is the fitted concentration of half-maximal effect;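 for activity change, negative = inhibition: plate controls were vehicle wells for no effect and reference inhibitor wells for full effect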
[8] = qHTS for differential inhibitors of proliferation of Plasmodium falciparum line Dd2 (AID 1882); settings: Potency: Plasmodium falciparum Dd2 proliferation inhibition; series mostly up to 28.7 µM; note: nearly all actives have a fitted effect of over 65% in size; note: potency is the fitted concentration of half-maximal effect;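 for activity change, negative = inhibition: plate controls were DMSO vehicle for no effect and 0.29 µM artemisinin for full effect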
Outline: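 Dd2-infected erythrocytes (0.3% parasitemia, 2.5% hematocrit final) incubated with compound 72 h at 37 C, 5% CO2; lysed with saponin/Triton buffer containing SYBR Green I, incubated overnight in the dark, then read by fluorescence (485/535 nm). Normalized to 0.29 uM artemisinin and DMSO.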

[9] = qHTS for differential inhibitors of proliferation of Plasmodium falciparum line GB4 (AID 1816); settings: Potency: Plasmodium falciparum GB4 proliferation inhibition; series mostly up to 28.7 µM;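 note: parasite growth measured after 72 h incubation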; note: potency is the fitted concentration of half-maximal effect;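 for activity change, negative = inhibition: 0% = vehicle DMSO and -100% = reference inhibitor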
[10] = qHTS for differential inhibitors of proliferation of Plasmodium falciparum line W2 (AID 1883); settings: Potency: Plasmodium falciparum W2 proliferation inhibition; series mostly up to 28.7 µM;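 note: parasites grown with compound for 72 h before lysis and staining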; note: potency is the fitted concentration of half-maximal effect;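 for activity change, negative = inhibition: 0% = vehicle wells and -100% = control inhibitor wells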
[11] = measured here: cell count channel max response
[12] = measured here: lipid channel max response

Sequence of DNA repair nuclease/redox regulator APEX1 (Homo sapiens) (P27695 whole entry, looked up): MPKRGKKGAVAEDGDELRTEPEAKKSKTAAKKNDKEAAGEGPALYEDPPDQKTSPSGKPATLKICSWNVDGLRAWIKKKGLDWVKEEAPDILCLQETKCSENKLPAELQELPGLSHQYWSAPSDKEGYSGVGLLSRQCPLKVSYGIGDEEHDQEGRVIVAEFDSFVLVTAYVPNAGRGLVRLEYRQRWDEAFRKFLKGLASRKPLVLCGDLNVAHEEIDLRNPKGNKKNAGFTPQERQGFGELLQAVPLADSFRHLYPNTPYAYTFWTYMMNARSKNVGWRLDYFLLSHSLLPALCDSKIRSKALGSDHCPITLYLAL

c1ccc2c(c1)CCCC2C1=NCCN1 (stereo not given)
inactive: activity change, negative = inhibition ([1]; at 57.5 µM (top of the series)) 9.7% and 1.83% | Potency [2] | outcome [3] | Potency [4] | Potency [5] | Potency [6] | Potency [7] | Potency [8]
6.5% and -25.5%: max response [1, 11]
18.8% and -24.9%: max response [1, 12]

O=C1NCN(c2ccccc2)C12CCN(CCCC(c1ccc(F)cc1)c1ccc(F)cc1)CC2
inactive: activity change, negative = inhibition ([1]; at 25.7 µM (top of the series)) -8.24% | Potency [2] | outcome [3]
-19.4%: max response [1, 11]
active: Potency [5] 4.47 µM | Potency [9] 8.91 µM | Potency [6] 2 µM | Potency [7] 10 µM | Potency [8] 8.91 µM | Potency [10] 2.82 µM
-26.6%: max response [1, 12]

CCN1CCc2nc(N)oc2CC1
-8.22%: max response [1, 11]
-7.55%: max response [1, 12]
inactive: activity change, negative = inhibition ([1]; at 57.5 µM (top of the series)) 0.659% | Potency [2] | outcome [3] | Potency [4] | Potency [5] | Potency [9] | Potency [6] | Potency [7] | Potency [8] | Potency [10]

NC(Cc1ccc(Cl)cc1)C(=O)O (stereo not given)
16.7%: max response [1, 11]
inactive: activity change, negative = inhibition ([1]; at 57.5 µM (top of the series)) 7.45% | Potency [2] | outcome [3] | Potency [5] | Potency [9] | Potency [6] | Potency [7] | Potency [8] | Potency [10]
25.4%: max response [1, 12]

CC(C(=O)O)c1ccc(CC2CCCC2=O)cc1 (stereo not given)
-27.7%: max response [1, 11]
inactive: activity change, negative = inhibition ([1]; at 57.5 µM (top of the series)) -1.18% | Potency [2] | outcome [3] | Potency [5] | Potency [9] | Potency [6] | Potency [7] | Potency [8]
-27%: max response [1, 12]

N[C@@H](COP(=O)(O)O)C(=O)O
26.3% and -20.3%: max response [1, 12]
inactive: activity change, negative = inhibition ([1]; at 57.5 µM (top of the series)) 3.29% and -0.662% | Potency [2] | outcome [3] | Potency [5] | Potency [9] | Potency [6] | Potency [7] | Potency [8]
18.8% and -18.9%: max response [1, 11]

C[N+](C)(C)CCOC(N)=O
10.4%: max response [1, 11]
inactive: activity change, negative = inhibition ([1]; at 25.7 µM (top of the series)) 1.99% | Potency [2] | Potency [4] | Potency [5] | Potency [9] | Potency [6] | Potency [7] | Potency [8] | Potency [10]
11.4%: max response [1, 12]

CC(N=C(NC#N)Nc1ccncc1)C(C)(C)C (stereo not given)
active: Potency [10] 11.2 µM
inactive: activity change, negative = inhibition ([1]; at 57.5 µM (top of the series)) 13.9% and 0.102% | Potency [2] | outcome [3] | Potency [4] | Potency [8]
14.8% and -22.8%: max response [1, 12]
1.72% and -23.9%: max response [1, 11]

O=c1[nH]c(=O)n([C@H]2C[C@H](O)[C@@H](CO)O2)cc1Br
5.46% and -18.7%: max response [1, 11]
1.8% and -25.8%: max response [1, 12]
inactive: activity change, negative = inhibition ([1]; at 57.5 µM (top of the series)) -1.72% and -8.79% | Potency [2] | outcome [3] | Potency [4] | Potency [5] | Potency [9] | Potency [6] | Potency [7] | Potency [8] | Potency [10]

CO[C@@]1(NC(=O)CSCC#N)C(=O)N2C(C(=O)O)=C(CSc3nnnn3C)CS[C@@H]21
inactive: activity change, negative = inhibition ([1]; at 57.5 µM (top of the series)) 0.161% | Potency [2] | outcome [3] | Potency [5] | Potency [9] | Potency [6] | Potency [7] | Potency [8]
-28.1%: max response [1, 11]
-28.4%: max response [1, 12]

COCCc1ccc(OCC(O)CNC(C)C)cc1 (stereo not given)
-17.2%: max response [1, 11]
inactive: activity change, negative = inhibition ([1]; at 57.5 µM (top of the series)) 2.43% | Potency [2] | Potency [4] | Potency [5] | Potency [6] | Potency [7] | Potency [8]
-15.7%: max response [1, 12]

Cc1nc2ccccn2c(=O)c1CCN1CCC(C(=O)c2ccc(F)cc2)CC1
active: Potency [5] 7.94 µM | Potency [9] 11.2 µM | Potency [6] 10 µM | Potency [10] 7.94 µM
7.37%: max response [1, 11]
inactive: activity change, negative = inhibition ([1]; at 57.5 µM (top of the series)) 16.1% | Potency [2] | outcome [3] | Potency [4]
24.1%: max response [1, 12]

CCCN(CCC)C(=O)C(CCC(=O)O)NC(=O)c1ccccc1 (stereo not given)
19.5%: max response [1, 11]
23.3%: max response [1, 12]
inactive: activity change, negative = inhibition ([1]; at 57.5 µM (top of the series)) 2.72% | Potency [2] | Potency [5] | Potency [9] | Potency [6] | Potency [7] | Potency [8] | Potency [10]

COc1ccc(CN(CCN(C)C)c2ccccn2)cc1
5.42% [middle of 4 runs]: max response [1, 11]
active: Potency [9] 8.91 µM | Potency [10] 5.62 µM
inactive: activity change, negative = inhibition ([1]; at 25.7 µM (top of the series)) 1.57% | activity change, negative = inhibition ([1]; at 57.5 µM (top of the series)) 2.66% and 4.86% and -0.667% | Potency [2] | Potency [4] | Potency [6] | Potency [7]

CCn1ccnc1CC1COc2ccccc2O1 (stereo not given)
60.7%: max response [1, 12]
56.5%: max response [1, 11]
inactive: activity change, negative = inhibition ([1]; at 57.5 µM (top of the series)) 1.49% | Potency [2] | outcome [3] | Potency [4] | Potency [6] | Potency [7] | Potency [8]
active: Potency [10] 10 µM

COCCOC(=O)C1=C(C)NC(C)=C(C(=O)OC(C)C)C1c1cccc([N+](=O)[O-])c1 (stereo not given)
26.9% and 56.5%: max response [1, 12]
12.3% and 59.2%: max response [1, 11]
active: Potency [5] 4.47 µM | Potency [9] 10 µM | Potency [6] 7.94 µM | Potency [7] 12.6 µM | Potency [10] 6.31 µM
inactive: activity change, negative = inhibition ([1]; at 57.5 µM (top of the series)) 10.8% and 3.42% | Potency [2] | outcome [3]

NC(=O)N1c2ccccc2C=Cc2ccccc21
-5.44%: max response [1, 12]
inactive: activity change, negative = inhibition ([1]; at 25.7 µM (top of the series)) -0.889% | Potency [2] | Potency [4] | Potency [5] | Potency [9] | Potency [6] | Potency [7] | Potency [8]
-0.817%: max response [1, 11]

OCCN1CCN(CCCN2c3ccccc3C=Cc3ccccc32)CC1
45.9%: max response [1, 11] | max response [1, 12]
inactive: activity change, negative = inhibition ([1]; at 57.5 µM (top of the series)) -1.21% | Potency [2] | outcome [3] | Potency [4]
active: Potency [5] 3.16 µM and 3.98 µM | Potency [9] 5.01 µM and 4.47 µM | Potency [6] 11.2 µM and 8.91 µM | Potency [7] 10 µM | Potency [8] 5.62 µM and 7.94 µM | Potency [10] 2.51 µM and 2.24 µM
